Active and inactive are the calls of the source. The calls were made as follows: active = hit-call score of the fitted dose curve at least 0.9, where 1 is the maximum; inactive = score below 0.9.
Assay: ATG_FoxO_CIS: Attagene CIS-FACTORIAL HepG2 Assay for human Forkhead box O (FoxO) (AID 2282943)
Conditions: HepG2 Attagene cis-reporter, FoxO element, mRNA; actives raise or lower the signal
Procedure: ATG_CIS is a cell-based, multiplexed-readout assay that uses HepG2, a human liver cell line, with measurements taken at 24 hours after chemical dosing in a 24-well plate.ATG_FoxO_CIS is one of 52 assay component(s) measured or calculated from the ATG_CIS assay. It is designed to make measurements of mRNA induction, a form of inducible reporter, as detected with fluorescence intensity signals by Reverse transcription polymerase chain reaction (RT-PCR) and Capillary electrophoresis technology.Data from the assay component ATG_FoxO_CIS was analyzed into 1 assay endpoint. This assay endpoint, ATG_FoxO_CIS, was analyzed with bidirectional fitting relative to DMSO as the negative control and baseline of activity. Using a type of inducible reporter, measures of mRNA for gain or loss-of-signal activity can be used to understand the reporter gene at the transcription factor-level as they relate to the gene FOXO1 and FOXO3. Furthermore, this assay endpoint can be referred to as a primary readout, because this assay has produced multiple assay endpoints where this one serves a reporter gene function. To generalize the intended target to other relatable targets, this assay endpoint is annotated to the dna binding intended target family, where the subfamily is forkhead box protein.
Human liver HepG2 cells are transiently transfected with multiple reporter transcription units (MRTUs) in 6-well plates using FuGene 6 reagent (Roche; 3 ml FuGene/1 mg DNA). The MRTU constructs are regulated by a cis-regulating element (promoter). […] A major difference between the CIS and TRANS system is that in CIS activities of endogenous TFs are measured, whereas the TRANS assay evaluates changes in activities of exogenous, chimeric NR-Gal4 proteins. […] At the end of 24 hour incubation, total RNA was isolated using TriZol reagent (Invitrogen). The isolated RNA is then reverse-transcribed using oligo(dT) primer and Mo-MLV reverse transcriptase (Invitrogen) with DNAse I (Ambion) treatment for 30 min. The one-tenth of the produced cDNA was amplified by PCR using Taq DNA polymerase (Invitrogen) and two reporter sequence-specific primers. The PCR products were fluorescently labeled by primer extension with 6-arboxyfluorescein (6-FAM) 5'-labeled reporter sequence-specific primer (2 min at 95 C, 20 s at 68 C and 10 min at 72 C) and these products were digested with 5U of HpaI (New England Biolabs) for 2h at 37 C. The fragments were purified using Qiaquick PCR columns (Qiagen), analyzed on an ABI 3130xL genetic analyzer (Applied Biosystems) with peak positions identified by using a set of X-rhodamine (ROX)-labeled MapMarker1000 molecular weight standards (BioVentures). The raw capillary electrophoresis data was processed using Attagraph software (Attagene).

| SMILES | outcome | AC50 |
| --- | --- | --- |
| CCCCC(CC)COC(=O)/C=C/c1ccc(OC)cc1 (stereo not given) | inactive | – |
| CC(C)=NNC(N)=S | inactive | – |
| N#Cc1ccc(C2CCCc3cncn32)cc1 (stereo not given) | inactive | – |
| CC(C)=CCCC(C)=CC#N | inactive | – |
| Cc1ccc(S(=O)(=O)N=C=O)cc1 | inactive | – |
| C=CCOC(=O)c1ccc(C(=O)OCC=C)c(C(=O)OCC=C)c1 | inactive | – |
| CCCCOCC(C)O (stereo not given) | inactive | – |
| CCOC(=O)[C@H](O)[C@@H](O)C(=O)OCC | inactive | – |
| Nc1ccnc(=O)[nH]1 | inactive | – |
| CC(C)(C)C1CCC(=O)CC1 | inactive | – |
| CCOC(=O)/C=C\C(=O)OCC | inactive | – |
| Nc1ccc(C(=O)O)cc1 | inactive | – |
| O=C(OCc1ccccc1)c1ccc(O)cc1 | inactive | – |
| CC(C)CCCCCOC(=O)CS | inactive | – |
| O=C(O)C(F)(F)C(F)(F)C(F)(F)C(F)(F)C(=O)O | inactive | – |
| O=C(Cl)c1ccc(C(=O)Cl)cc1 | inactive | – |
| CCCCCC(=O)OCC | inactive | – |
| CCc1occc(=O)c1O | inactive | – |
| C=CC(=O)NC(C)(C)C | inactive | – |
| CC(C)(CO)C(O)C(=O)NCCCO (stereo not given) | inactive | – |

| SMILES | outcome | AC50 |
| --- | --- | --- |
| C=C(C)C1CC=C(C)C(OC(C)=O)C1 (stereo not given) | inactive | – |
| CC(CCC(=O)O)(c1ccc(O)cc1)c1ccc(O)cc1 | inactive | – |
| CC(=O)OCc1ccccc1 | inactive | – |
| CC(CC(C)C)=NO | inactive | – |
| CC1CCC(C(C)(C)S)C(=O)C1 (stereo not given) | inactive | – |
| CCOC(=O)CC(=O)c1ccccc1 | inactive | – |
| CCCCCCCCCC(C)=O | inactive | – |
| CCCCCOC(=O)CCCCC | inactive | – |
| C=C[C@@]1(C)CC(=O)[C@]2(O)[C@@]3(C)[C@@H](O)CCC(C)(C)[C@@H]3[C@H](O)[C@H](OC(C)=O)[C@@]2(C)O1 | inactive | – |
| O=C1c2ccccc2C(=O)c2cc(S(=O)(=O)O)ccc21 | inactive | – |
| Clc1cc(Cl)c(Cl)c(Cl)c1Cl | inactive | – |
| C=C(C)C(=O)OCC(O)COc1ccc(C(C)(C)c2ccc(OCC(O)COC(=O)C(=C)C)cc2)cc1 (stereo not given) | inactive | – |
| C=C1C[C@H]2[C@@H]3C=C(C)C4=CC(=O)CC[C@]4(C)[C@H]3CC[C@]2(C)[C@@]1(OC(C)=O)C(C)=O | – | 93.7 µM (active) |
| CCCCNC(=S)NCCCC | inactive | – |
| C=CCCCCCCCCOC(C)=O | inactive | – |
| COc1cc(O)c(C(=O)c2ccccc2)cc1S(=O)(=O)O | inactive | – |
| C=C(C)[C@@H]1CC=C(C)CC1 | inactive | – |
| Cn1cccc1 | inactive | – |
| N=C1C=CC(=C(c2ccc(N)cc2)c2ccc(N)cc2)C=C1 | – | 180 µM (active) |
| CC1=CC=C(C(C)C)CC1 | inactive | – |
